HT1080 IDH1KD tx: qHTS for induction of synthetic lethality in tumor cells producing 2HG: qHTS for the HT-1080-IDH1KD cell line. Potency, µM (top dose mostly 46.1 µM), for the others: at the top dose activity, negative = toxicity, usual class: cytotoxic. AID 686971, 2013. HT-1080 IDH1 knockdown viability, ATP luminescence, 48 h. 360,000 tested, 2% active;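 also: potency is read from the fitted curve at half-maximal effect; 0% = DMSO wells and -100% = cell-free medium wells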
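HT-1080-IDH1KD cells (IDH1 knocked down), 750/well in RPMI with 5% FBS, treated with compound 48 h at 37 degrees C. Viability by CellTiter-Glo luminescence, normalised to DMSO and no-cell wells; concentration-response curves classed.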
12-LOX inh: Primary qHTS assay for inhibitors of human arachidonate 12S-lipoxygenase (ALOX12): Round 2 | Polyunsaturated fatty acid lipoxygenase ALOX12 (Homo sapiens), P18054 | purified 12hLO, xylenol orange hydroperoxide absorbance | Potency, µM (titrated, usually from 108 µM), for inactives: at the highest dose activity change, negative = inhibition, hits mostly inhibitors | 580,000 tested, 1.1% active; also: potency is read from the fitted curve at half-maximal effect
Target sequence (P18054 whole entry, looked up): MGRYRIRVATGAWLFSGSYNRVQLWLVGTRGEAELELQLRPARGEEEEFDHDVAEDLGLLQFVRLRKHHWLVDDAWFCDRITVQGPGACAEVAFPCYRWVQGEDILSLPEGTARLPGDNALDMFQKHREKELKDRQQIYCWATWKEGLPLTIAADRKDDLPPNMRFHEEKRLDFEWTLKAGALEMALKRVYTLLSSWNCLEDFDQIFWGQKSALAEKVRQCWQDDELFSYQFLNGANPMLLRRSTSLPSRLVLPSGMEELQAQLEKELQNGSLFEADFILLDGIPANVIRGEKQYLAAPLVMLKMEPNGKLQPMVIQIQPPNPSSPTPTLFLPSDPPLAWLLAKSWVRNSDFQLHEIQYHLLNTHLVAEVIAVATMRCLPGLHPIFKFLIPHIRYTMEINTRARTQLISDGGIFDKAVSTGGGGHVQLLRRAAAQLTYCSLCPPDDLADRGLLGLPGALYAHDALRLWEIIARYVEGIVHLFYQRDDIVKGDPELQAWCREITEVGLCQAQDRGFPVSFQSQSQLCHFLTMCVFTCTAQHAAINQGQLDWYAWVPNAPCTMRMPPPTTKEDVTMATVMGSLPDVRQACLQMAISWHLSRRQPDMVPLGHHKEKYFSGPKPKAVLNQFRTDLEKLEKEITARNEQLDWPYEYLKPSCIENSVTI
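Hydroperoxide product was detected by ferrous iron/xylenol orange as the 573 to 405 nm absorbance ratio. Arachidonic acid at 40 uM (final) was turned over for 30 min at room temperature by 150 nM human 12hLO, pH 7.0 Hepes buffer, after 15 min compound preincubation.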
TDP1 cell CPT: qHTS for Inhibitors of human tyrosyl-DNA phosphodiesterase 1 (TDP1): qHTS in cells in presence of CPT | AID 686979, 2013 | chicken DT40 Tdp1-/-;hTDP1 cells + 20 nM CPT, ATP luminescence, 48 h | 420,000 tested, 12% active | Potency, µM (titrated, usually from 46.2 µM), inactives show top-dose activity change, negative = growth inhibition, hits mostly inhibitors; also: potency is read from the fitted curve at half-maximal effect; nearly all actives have a fitted effect of over 55% in size
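Chicken DT40 Tdp1-/- cells stably complemented with human TDP1 were seeded at 400 cells/well in medium containing 20 nM camptothecin, exposed to pin-transferred compounds, and grown at 37 °C for at least 48 hr. Viability was read as ATP luminescence.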
IL-1B inflam inh: qHTS for Inhibitors of Inflammasome Signaling: IL-1-beta AlphaLISA Primary Screen; activity change, % at 57.5 µM; AID 743279, 2014; THP-1 LPS/ATP IL-1B secretion, AlphaLISA, 16 h; active compounds read low; 360,000 tested, 4.7% active; in the data active = activity change below about -50%; inconclusive = mostly about -30% to -49%
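THP-1 cells pretreated 1 hr with compounds (up to 57.5 uM final), then stimulated with LPS (250 ng/mL final) plus ATP (1.25 mM final); secreted IL-1B measured by AlphaLISA after 16 hr, decreased signal indicating inhibition.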
HT1080-NT tox: qHTS for induction of synthetic lethality in tumor cells producing 2HG: qHTS for the HT-1080-NT fibrosarcoma cell line; HT-1080-NT fibrosarcoma viability, CellTiter-Glo ATP luminescence, 48 h; Potency, µM (highest dose often 46.1 µM), without a hit: at the top dose activity, negative = less viability, usual class: cytotoxic; 360,000 tested, 1.6% active; AID 686970, 2013;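 also: NT is the 2HG producing partner of a matched IDH1 knockdown line; potency is read from the fitted curve at half-maximal effect; 0% = DMSO-treated cells and -100% = media-only wells without cells; nearly all actives have a fitted effect of over 55% in size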
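Viability of the 2HG-overproducing fibrosarcoma line after 48 hours of compound exposure at 37 degrees C was determined by luminescence with CellTiter-Glo, and concentration-effect curves were then fitted and categorized.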
TDP1 cell noCPT: qHTS for Inhibitors of human tyrosyl-DNA phosphodiesterase 1 (TDP1): qHTS in cells in absence of CPT; DT40 Tdp1-/- hTDP1 cells, no CPT, ATP luminescence, 48 h; Potency, µM (top dose mostly 46.2 µM), for inactives: at the highest dose activity change, negative = growth inhibition, hits mostly inhibitors; 420,000 tested, 15% active; AID 686978, 2013; also: potency is read from the fitted curve at half-maximal effect; nearly all actives have a fitted effect of over 55% in size
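No-CPT arm: Tdp1-/-;hTDP1 DT40 cells (400/well) plus compounds, incubated ≥48 hr at 37 °C. Readout CellTiter-Glo luminescence.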
Starred values were filed as active, the others as inactive; ? = inconclusive; . = not tested or not shown; [ ] = remark or other dose. The sample as a whole holds a higher share of hits than the screen did. Unless noted, calls follow the shape of the dose curve; as a rule, active = well fitted curve in the direction sought with a large enough effect; inconclusive = small, poorly fitted or top-dose-only effect, or another doubt; inactive = no such curve, though single readings can be large; an effect the other way counts as inactive or inconclusive. Unless noted, % is scaled to controls: 0 for no effect and ±100 for the full control effect.

SMILES	HT1080 IDH1KD tx	12-LOX inh	TDP1 cell CPT	IL-1B inflam inh	HT1080-NT tox	TDP1 cell noCPT
O=C(Cc1ccc(S(=O)(=O)N2CCCC2)s1)N1CCN(c2ccc(F)cc2)CC1	-8.2%	-11.7%	?	0.0	-0.5%	?
CCOC(=O)[C@]12Cc3c(cc(OC)c(OC)c3OC)[C@H]1N(Cc1ccccc1)C(=O)c1ccccc12	-5.6%	-5.8%	?	?	-13.9%	16.4µM*
COc1ccc2c(C)c(CCC(=O)N3C[C@H]4C[C@@H](C3)c3cccc(=O)n3C4)c(=O)oc2c1	1.4%	-6.4%	-1.7%	-2.8	0.6%	-21.9%
O=c1[nH]c2ccccc2n1C1CCN(C(c2ccccc2OC(F)(F)F)c2nnnn2-c2ccc3c(c2)OCCO3)CC1 (configuration not stated)	23.1µM*	-7.2%	7.31µM*	-55.7*	?	4.61µM*
COc1ccc(-c2[nH]ncc2CNC(C)Cc2ccsc2)c(F)c1 (configuration not stated)	-1.1%	-1.8%	?	-2.1	-4.3%	?
CN(C)c1ccc(N=O)cc1	.	.	0.562µM*	.	.	5.01µM*
Cc1cc(C)cc(Oc2nc3ccccn3c(=O)c2/C=C(\C#N)c2nc3ccccc3s2)c1	.	?	?	.	.	9.2µM*
COc1ccc(CN2C(=O)NC(=O)/C(=C/c3ccoc3)C2=O)cc1	4.4%	?	?	2.5	8.5%	?
C[C@H]1C=CC(=O)O[C@H]1c1ccccc1	-20.2%	-0.4%	?	-104.7*	-25.1%	?
CC(C)N1CC=C(c2c[nH]c3ccccc23)CC1	-19.9%	18.8%	7.31µM*	4.3	-16.1%	4.61µM*
O=C(COC(=O)Cc1ccccc1)NNC(=O)c1ccc([N+](=O)[O-])cc1	-5.0%	-6.4%	-13.2%	9.9	-7.5%	11.8%
CN(C)c1ccc(P(=S)(N(C)C)N(C)C)cc1	1.5%	13.9%	?	7.9	10.1%	?
CCOC(=O)[C@]12Cc3ccc4ccccc4c3[C@H]1N(Cc1ccccc1)C(=O)c1ccccc12	0.6%	-20.0%	?	-56.4*	-8.7%	?
Cc1ccc2oc(-c3ccc(Cl)cc3)c(O)c(=O)c2c1	.	-15.4%	20.6µM*	.	.	16.4µM*
O=C(CNC(=O)c1cccs1)OCC(=O)c1ccc([N+](=O)[O-])cc1	13.8%	-12.1%	16.4µM*	-88.7*	-2.5%	?
O=C(OCC(=O)c1ccc([N+](=O)[O-])cc1)/C(=C/c1ccc(Cl)cc1)NC(=O)c1ccccc1	7.0%	-6.1%	16.4µM*	-12.0	-0.7%	23.1µM*
CCOC(C(=O)OCCCN(CC)CC)(c1ccccc1)c1ccccc1	-12.9%	341.0%	-18.3%	?	-12.6%	?
